# Test results as given in ChEMBL document CHEMBL2218924, “A broad activity screen in support of a chemogenomic map for kinase signalling research and drug discovery” (Biochem J, 2013).
# Key:
# [1] = target: Serine/threonine-protein kinase Nek6 (Homo sapiens) (UniProt Q9HC98); conditions: at 1 µM
# [2] = target: Serine/threonine-protein kinase Nek6 (Homo sapiens) (UniProt Q9HC98); conditions: at 10 µM
# [3] = target: Serine/threonine-protein kinase Nek7 (Homo sapiens) (UniProt Q8TDX7); conditions: at 1 µM
# Sequence of Serine/threonine-protein kinase Nek7 (Homo sapiens) (Q8TDX7 whole entry, looked up): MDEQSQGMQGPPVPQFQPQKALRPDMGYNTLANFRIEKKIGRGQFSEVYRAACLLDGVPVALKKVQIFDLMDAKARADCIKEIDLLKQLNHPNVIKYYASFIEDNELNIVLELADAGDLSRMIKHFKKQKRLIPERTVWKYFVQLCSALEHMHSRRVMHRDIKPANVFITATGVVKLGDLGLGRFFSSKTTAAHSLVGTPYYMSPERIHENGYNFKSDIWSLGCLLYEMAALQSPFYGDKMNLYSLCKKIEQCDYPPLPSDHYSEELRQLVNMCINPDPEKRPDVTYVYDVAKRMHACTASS
# [4] = target: Serine/threonine-protein kinase Nek7 (Homo sapiens) (UniProt Q8TDX7); conditions: at 10 µM
# [5] = target: T1, Serine/threonine-protein kinase NLK (Homo sapiens) (UniProt Q9UBE8); conditions: at 1 µM
# T1 sequence (whole entry): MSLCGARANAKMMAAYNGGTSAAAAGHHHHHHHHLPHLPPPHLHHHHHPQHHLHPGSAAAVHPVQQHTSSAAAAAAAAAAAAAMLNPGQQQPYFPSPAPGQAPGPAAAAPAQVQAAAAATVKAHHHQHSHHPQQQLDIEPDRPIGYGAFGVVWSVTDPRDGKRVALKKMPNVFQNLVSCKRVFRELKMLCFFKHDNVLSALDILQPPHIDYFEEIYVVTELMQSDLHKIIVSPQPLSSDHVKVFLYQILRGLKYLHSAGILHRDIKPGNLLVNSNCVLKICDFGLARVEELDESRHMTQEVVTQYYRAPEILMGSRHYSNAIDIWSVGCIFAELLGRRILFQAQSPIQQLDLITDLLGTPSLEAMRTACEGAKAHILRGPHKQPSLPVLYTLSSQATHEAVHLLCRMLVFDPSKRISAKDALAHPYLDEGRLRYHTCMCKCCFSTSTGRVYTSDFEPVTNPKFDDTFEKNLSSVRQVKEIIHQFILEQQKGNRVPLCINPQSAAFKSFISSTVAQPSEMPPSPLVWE
# [6] = target: T1, Serine/threonine-protein kinase NLK (Homo sapiens); conditions: at 10 µM
# [7] = target: Serine/threonine-protein kinase PAK 2 (Homo sapiens) (UniProt Q13177); conditions: at 1 µM
# Sequence of Serine/threonine-protein kinase PAK 2 (Homo sapiens) (Q13177 whole entry): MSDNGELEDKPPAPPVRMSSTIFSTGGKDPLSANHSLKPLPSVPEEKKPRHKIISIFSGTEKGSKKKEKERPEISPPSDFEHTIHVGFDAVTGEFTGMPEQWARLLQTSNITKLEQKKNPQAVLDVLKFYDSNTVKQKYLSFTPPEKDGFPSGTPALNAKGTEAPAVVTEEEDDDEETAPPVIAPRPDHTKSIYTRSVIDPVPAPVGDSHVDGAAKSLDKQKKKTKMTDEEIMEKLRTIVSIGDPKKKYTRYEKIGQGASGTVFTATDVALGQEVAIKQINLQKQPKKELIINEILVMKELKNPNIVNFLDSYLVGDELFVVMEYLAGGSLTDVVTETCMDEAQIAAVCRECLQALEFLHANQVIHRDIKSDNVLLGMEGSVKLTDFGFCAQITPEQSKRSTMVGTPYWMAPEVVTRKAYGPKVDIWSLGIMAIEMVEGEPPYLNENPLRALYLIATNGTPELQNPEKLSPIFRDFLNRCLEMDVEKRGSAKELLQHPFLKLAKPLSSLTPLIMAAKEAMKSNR
# [8] = target: Serine/threonine-protein kinase PAK 2 (Homo sapiens) (UniProt Q13177); conditions: at 10 µM
# [9] = target: Serine/threonine-protein kinase PAK 4 (Homo sapiens) (UniProt O96013); conditions: at 1 µM
# [10] = target: Serine/threonine-protein kinase PAK 4 (Homo sapiens) (UniProt O96013); conditions: at 10 µM
# [11] = target: Serine/threonine-protein kinase PAK 5 (Homo sapiens) (UniProt Q9P286); conditions: at 1 µM
# Sequence of Serine/threonine-protein kinase PAK 5 (Homo sapiens) (Q9P286 whole entry, looked up): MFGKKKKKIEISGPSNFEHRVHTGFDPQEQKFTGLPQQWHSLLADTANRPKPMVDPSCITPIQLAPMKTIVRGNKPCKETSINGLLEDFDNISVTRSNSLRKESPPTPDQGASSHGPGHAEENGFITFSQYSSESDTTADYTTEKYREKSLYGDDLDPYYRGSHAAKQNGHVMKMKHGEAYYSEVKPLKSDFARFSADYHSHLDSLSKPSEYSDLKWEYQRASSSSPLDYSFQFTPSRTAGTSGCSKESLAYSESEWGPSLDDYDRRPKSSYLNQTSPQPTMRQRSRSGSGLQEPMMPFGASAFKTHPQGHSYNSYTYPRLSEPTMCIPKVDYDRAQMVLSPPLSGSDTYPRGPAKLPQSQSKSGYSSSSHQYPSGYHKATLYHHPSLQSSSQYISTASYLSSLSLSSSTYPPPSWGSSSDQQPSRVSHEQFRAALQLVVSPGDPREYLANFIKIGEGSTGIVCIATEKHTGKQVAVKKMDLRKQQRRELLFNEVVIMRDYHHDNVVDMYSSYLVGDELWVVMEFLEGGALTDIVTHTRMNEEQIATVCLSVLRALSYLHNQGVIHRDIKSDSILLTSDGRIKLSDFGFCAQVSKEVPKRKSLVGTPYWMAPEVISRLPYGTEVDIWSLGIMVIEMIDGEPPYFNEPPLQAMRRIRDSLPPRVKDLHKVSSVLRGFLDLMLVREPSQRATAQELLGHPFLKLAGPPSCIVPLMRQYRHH
# [12] = target: Serine/threonine-protein kinase PAK 5 (Homo sapiens) (UniProt Q9P286); conditions: at 10 µM
# [13] = target: Serine/threonine-protein kinase PAK 6 (Homo sapiens) (UniProt Q9NQU5); conditions: at 1 µM
# Sequence of Serine/threonine-protein kinase PAK 6 (Homo sapiens) (Q9NQU5 whole entry, looked up, the tested form may be a part): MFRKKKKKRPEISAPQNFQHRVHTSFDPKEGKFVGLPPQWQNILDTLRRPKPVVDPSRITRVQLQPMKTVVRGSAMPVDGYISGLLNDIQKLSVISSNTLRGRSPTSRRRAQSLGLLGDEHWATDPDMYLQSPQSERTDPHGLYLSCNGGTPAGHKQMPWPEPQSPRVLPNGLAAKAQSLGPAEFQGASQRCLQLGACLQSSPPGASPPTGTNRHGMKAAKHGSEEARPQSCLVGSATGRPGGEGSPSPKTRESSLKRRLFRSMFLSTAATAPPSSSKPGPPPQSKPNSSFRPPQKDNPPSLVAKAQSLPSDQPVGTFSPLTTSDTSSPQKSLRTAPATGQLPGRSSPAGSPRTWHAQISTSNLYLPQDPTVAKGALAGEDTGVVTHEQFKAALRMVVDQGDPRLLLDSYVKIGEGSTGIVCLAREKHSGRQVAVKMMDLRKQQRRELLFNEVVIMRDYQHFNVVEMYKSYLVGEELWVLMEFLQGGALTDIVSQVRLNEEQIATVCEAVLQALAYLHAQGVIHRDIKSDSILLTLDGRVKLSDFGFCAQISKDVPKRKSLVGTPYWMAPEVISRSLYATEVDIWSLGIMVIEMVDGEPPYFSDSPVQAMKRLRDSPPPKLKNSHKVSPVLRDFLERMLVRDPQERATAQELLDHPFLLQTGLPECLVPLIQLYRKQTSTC
# [14] = target: Serine/threonine-protein kinase PAK 6 (Homo sapiens) (UniProt Q9NQU5); conditions: at 10 µM
# [15] = target: PAS domain-containing serine/threonine-protein kinase (Homo sapiens) (UniProt Q96RG2); conditions: at 1 µM
# Sequence of PAS domain-containing serine/threonine-protein kinase (Homo sapiens) (Q96RG2 whole entry, the tested form may be a part): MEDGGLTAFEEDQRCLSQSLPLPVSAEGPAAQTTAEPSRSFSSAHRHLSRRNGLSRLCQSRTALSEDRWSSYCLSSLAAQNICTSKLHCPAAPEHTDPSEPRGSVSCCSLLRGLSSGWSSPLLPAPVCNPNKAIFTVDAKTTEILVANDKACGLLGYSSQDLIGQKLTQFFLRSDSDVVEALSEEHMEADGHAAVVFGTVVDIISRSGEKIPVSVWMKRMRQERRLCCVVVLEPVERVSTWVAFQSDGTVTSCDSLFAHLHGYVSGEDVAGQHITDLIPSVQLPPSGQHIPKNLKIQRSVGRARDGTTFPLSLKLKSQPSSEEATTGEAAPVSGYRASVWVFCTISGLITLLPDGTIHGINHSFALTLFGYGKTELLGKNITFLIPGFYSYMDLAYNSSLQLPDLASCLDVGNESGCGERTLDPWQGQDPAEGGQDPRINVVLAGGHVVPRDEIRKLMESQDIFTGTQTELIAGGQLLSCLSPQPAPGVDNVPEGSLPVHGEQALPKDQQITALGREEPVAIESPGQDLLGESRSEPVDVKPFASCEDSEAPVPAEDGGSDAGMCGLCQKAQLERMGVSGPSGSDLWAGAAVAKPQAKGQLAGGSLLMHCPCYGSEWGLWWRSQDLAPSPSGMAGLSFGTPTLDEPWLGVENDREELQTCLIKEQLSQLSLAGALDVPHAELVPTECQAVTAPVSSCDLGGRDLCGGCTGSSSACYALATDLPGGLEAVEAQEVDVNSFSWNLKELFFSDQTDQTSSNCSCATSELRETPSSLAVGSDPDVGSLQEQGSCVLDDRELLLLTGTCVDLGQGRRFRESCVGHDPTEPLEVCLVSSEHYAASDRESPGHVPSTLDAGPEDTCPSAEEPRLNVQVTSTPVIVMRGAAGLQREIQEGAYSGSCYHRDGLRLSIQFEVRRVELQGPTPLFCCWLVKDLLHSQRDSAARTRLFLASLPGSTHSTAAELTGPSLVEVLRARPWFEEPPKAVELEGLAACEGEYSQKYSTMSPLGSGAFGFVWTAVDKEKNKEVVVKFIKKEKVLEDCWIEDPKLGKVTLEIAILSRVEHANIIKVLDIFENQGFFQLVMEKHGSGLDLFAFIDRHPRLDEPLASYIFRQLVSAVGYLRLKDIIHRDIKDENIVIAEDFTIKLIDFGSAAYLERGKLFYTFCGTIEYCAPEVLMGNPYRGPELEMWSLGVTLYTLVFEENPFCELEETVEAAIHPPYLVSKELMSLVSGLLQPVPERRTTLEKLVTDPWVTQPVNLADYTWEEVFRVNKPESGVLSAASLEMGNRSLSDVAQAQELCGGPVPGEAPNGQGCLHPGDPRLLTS
# [16] = target: PAS domain-containing serine/threonine-protein kinase (Homo sapiens) (UniProt Q96RG2); conditions: at 10 µM
# [17] = target: Activated CDC42 kinase 1 (Homo sapiens) (UniProt Q07912); conditions: at 1 µM
# Sequence of Activated CDC42 kinase 1 (Homo sapiens) (Q07912 whole entry, looked up): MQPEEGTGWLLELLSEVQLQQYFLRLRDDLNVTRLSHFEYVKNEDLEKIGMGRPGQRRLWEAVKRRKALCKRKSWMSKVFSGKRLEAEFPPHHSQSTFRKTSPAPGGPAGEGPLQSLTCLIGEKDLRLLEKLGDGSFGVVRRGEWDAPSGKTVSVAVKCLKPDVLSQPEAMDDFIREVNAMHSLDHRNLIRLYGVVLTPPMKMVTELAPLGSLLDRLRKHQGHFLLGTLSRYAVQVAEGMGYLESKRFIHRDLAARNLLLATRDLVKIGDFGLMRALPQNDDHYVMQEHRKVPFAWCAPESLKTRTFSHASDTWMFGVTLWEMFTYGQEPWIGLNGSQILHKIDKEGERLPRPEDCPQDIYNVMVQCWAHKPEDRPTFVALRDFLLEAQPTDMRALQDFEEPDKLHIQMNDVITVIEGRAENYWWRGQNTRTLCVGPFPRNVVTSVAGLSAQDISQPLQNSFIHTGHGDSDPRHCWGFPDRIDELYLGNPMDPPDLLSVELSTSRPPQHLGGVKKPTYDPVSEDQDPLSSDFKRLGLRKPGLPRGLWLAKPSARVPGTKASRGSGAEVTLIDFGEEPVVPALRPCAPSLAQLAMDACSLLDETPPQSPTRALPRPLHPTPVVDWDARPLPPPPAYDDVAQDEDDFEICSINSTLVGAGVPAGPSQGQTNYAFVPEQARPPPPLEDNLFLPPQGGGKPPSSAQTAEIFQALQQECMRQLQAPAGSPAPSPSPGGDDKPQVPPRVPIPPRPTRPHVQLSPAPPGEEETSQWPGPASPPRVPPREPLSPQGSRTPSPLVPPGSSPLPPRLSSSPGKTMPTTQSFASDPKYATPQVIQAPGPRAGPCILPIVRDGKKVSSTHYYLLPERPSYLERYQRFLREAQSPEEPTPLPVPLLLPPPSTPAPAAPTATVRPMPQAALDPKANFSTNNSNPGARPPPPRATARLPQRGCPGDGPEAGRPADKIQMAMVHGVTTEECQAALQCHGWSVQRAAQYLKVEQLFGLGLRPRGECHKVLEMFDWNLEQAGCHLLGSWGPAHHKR
# [18] = target: Activated CDC42 kinase 1 (Homo sapiens) (UniProt Q07912); conditions: at 10 µM
# [19] = target: ALK tyrosine kinase receptor (Homo sapiens) (UniProt Q9UM73); conditions: at 1 µM
# [20] = target: ALK tyrosine kinase receptor (Homo sapiens) (UniProt Q9UM73); conditions: at 10 µM
# Sequence of Serine/threonine-protein kinase Nek6 (Homo sapiens) (Q9HC98 whole entry): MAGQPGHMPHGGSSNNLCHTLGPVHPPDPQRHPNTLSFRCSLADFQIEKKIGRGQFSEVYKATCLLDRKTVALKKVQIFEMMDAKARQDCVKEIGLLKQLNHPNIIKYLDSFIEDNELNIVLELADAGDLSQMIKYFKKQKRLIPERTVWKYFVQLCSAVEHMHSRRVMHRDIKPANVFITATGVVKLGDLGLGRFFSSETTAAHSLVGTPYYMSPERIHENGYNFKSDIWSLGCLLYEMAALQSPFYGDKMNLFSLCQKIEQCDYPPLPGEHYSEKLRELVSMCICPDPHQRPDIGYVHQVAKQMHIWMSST
structure (smiles),measurement,setting,value
O=C1Nc2ccc3ncsc3c2/C1=C/c1c[nH]cn1,residual activity,[1],80% (inactive)
same,residual activity,[2],77%
same,residual activity,[3],84% (inactive)
same,residual activity,[4],63% (inactive)
same,residual activity,[5],29%
same,residual activity,[6],5%
same,residual activity,[7],96%
same,residual activity,[8],54%
same,residual activity,[9],67%
same,residual activity,[10],22%
same,residual activity,[11],70%
same,residual activity,[12],34%
same,residual activity,[13],83%
same,residual activity,[14],36%
same,residual activity,[15],46%
same,residual activity,[16],2%
same,residual activity,[17],64%
same,residual activity,[18],17%
same,residual activity,[19],72%
same,residual activity,[20],57%
CO[C@@H]1[C@H](N(C)C(=O)c2ccccc2)C[C@H]2O[C@]1(C)n1c3ccccc3c3c4c(c5c6ccccc6n2c5c31)C(=O)NC4,residual activity,[15],85%
C[S+]([O-])c1ccc(-c2nc(-c3ccc(F)cc3)c(-c3ccncc3)[nH]2)cc1 (stereo unspecified),residual activity,[1],112% (inactive)
same,residual activity,[2],103%
same,residual activity,[3],101% (inactive)
same,residual activity,[4],116% (inactive)
same,residual activity,[5],62%
same,residual activity,[6],24%
same,residual activity,[7],110%
same,residual activity,[8],100%
same,residual activity,[9],106%
same,residual activity,[10],106%
same,residual activity,[11],105%
same,residual activity,[12],104%
same,residual activity,[13],110%
same,residual activity,[14],100%
same,residual activity,[15],113%
same,residual activity,[16],113%
same,residual activity,[17],93%
same,residual activity,[18],39%
same,residual activity,[19],122%
same,residual activity,[20],93%
Cc1nc2cc3nc(-c4cccs4)cnc3cc2n1C,residual activity,[15],98%
Ic1cccc(CSc2nnc(-c3ccncc3)o2)c1,residual activity,[15],108%
CN[C@@H]1C[C@H]2O[C@@](C)([C@@H]1OC)n1c3ccccc3c3c4c(c5c6ccccc6n2c5c31)C(=O)NC4,residual activity,[1],75% (inactive)
same,residual activity,[2],72%
same,residual activity,[19],0%
same,residual activity,[20],1%
CC(C)[C@H](CO)Nc1nc(Nc2cccc(Cl)c2)c2ncn(C(C)C)c2n1,residual activity,[1],117% (inactive)
same,residual activity,[2],122%
same,residual activity,[3],102% (inactive)
same,residual activity,[5],100%
same,residual activity,[6],81%
same,residual activity,[7],99%
same,residual activity,[8],79%
same,residual activity,[9],31%
same,residual activity,[10],4%
same,residual activity,[11],50%
same,residual activity,[12],11%
same,residual activity,[13],57%
same,residual activity,[14],13%
same,residual activity,[15],135%
same,residual activity,[16],116%
same,residual activity,[17],45%
same,residual activity,[18],14%
same,residual activity,[19],71%
same,residual activity,[20],26%
c1cc(-c2cnn3cc(-c4ccc(OCCN5CCCCC5)cc4)cnc23)ccn1,residual activity,[1],118% (inactive)
same,residual activity,[2],106%
same,residual activity,[3],106% (inactive)
same,residual activity,[4],104% (inactive)
same,residual activity,[5],86%
same,residual activity,[6],34%
same,residual activity,[7],118%
same,residual activity,[8],103%
same,residual activity,[9],84%
same,residual activity,[10],77%
same,residual activity,[11],87%
same,residual activity,[12],69%
same,residual activity,[15],106%
same,residual activity,[16],57%
same,residual activity,[17],63%
same,residual activity,[18],18%
same,residual activity,[19],76%
same,residual activity,[20],61%
CC(=O)O/N=C1\C(=C2\C(=O)Nc3cc(Br)ccc32)Nc2ccccc21,residual activity,[15],93%
COc1ccc2c(c[n+](C)c3c4cc5c(cc4ccc23)OCO5)c1OC,residual activity,[2],68%
same,residual activity,[3],100% (inactive)
same,residual activity,[4],137% (inactive)
same,residual activity,[5],92%
same,residual activity,[6],76%
same,residual activity,[8],81%
same,residual activity,[12],87%
same,residual activity,[13],99%
same,residual activity,[14],61%
same,residual activity,[15],70%
same,residual activity,[16],61%
same,residual activity,[17],84%
same,residual activity,[18],68%
same,residual activity,[20],65%
CCN(CC)CCNC(=O)c1c(C)[nH]c(/C=C2\C(=O)Nc3ccc(Cl)cc32)c1C,residual activity,[15],70%
COc1ccc(S(=O)(=O)N(CCO)c2ccccc2CN(C)C/C=C/c2ccc(Cl)cc2)cc1,residual activity,[15],116%
Cc1ccc(S(=O)(=O)/C=C/C#N)cc1,residual activity,[15],82%
O=[N+]([O-])/C=C/c1ccc2c(c1)OCO2,residual activity,[2],113%
same,residual activity,[3],99% (inactive)
same,residual activity,[4],114% (inactive)
same,residual activity,[5],107%
same,residual activity,[6],95%
same,residual activity,[7],111%
same,residual activity,[8],100%
same,residual activity,[9],91%
same,residual activity,[10],93%
same,residual activity,[11],103%
same,residual activity,[12],92%
same,residual activity,[14],102%
same,residual activity,[15],107%
same,residual activity,[16],87%
same,residual activity,[17],83%
same,residual activity,[18],69%
same,residual activity,[19],84%
same,residual activity,[20],101%
CN(C)CCCn1cc(C2=C(c3c[nH]c4ccccc34)C(=O)NC2=O)c2ccccc21,residual activity,[15],74%
